Laboratory results reported in the supplement of paper PMC6609913.
Where a name gives a salt, the structure may show the parent alone. ± gives the standard deviation of the averaged measurements. In all, about 1,300 compounds were measured (“normalised cell viability”: median about 1, lowest 2% from about 0.14 on). What follows is part of a selection rich in the lowest values, with near analogues and random picks from the rest.

System: V-C8 (BRCA2-deficient hamster cells)
Test: normalised cell viability (fraction of plate median); higher = more viable cells (less toxic)
Conditions: 5 µM
Procedure, shortened: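 In two screens, library drugs at 5 μM were given for 3 days (screen 1) or 6 days (screen 2) to hamster V-C8 cells without BRCA2 and V-C8 cells with BRCA2 restored, seeded 24 h earlier in 96-well plates. A resazurin assay gave the cell viability readout, expressed as modified robust per cent of sample against the plate median, with triplicate wells averaged.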

Compound	normalised cell viability (treatment time: 3 days)	normalised cell viability (treatment time: 6 days)
CC[C@H](C)C(=O)O[C@H]1CCC=C2C=C[C@H](C)[C@H](CC[C@@H]3C[C@@H](O)CC(=O)O3)[C@H]21 [Mevastatin]	0.23 ± 0.011	0.229 ± 0.0063
O=C(O)c1cc(/N=N/c2ccc(S(=O)(=O)Nc3ccccn3)cc2)ccc1O [Sulfasalazine]	1.03 ± 0.056	0.993 ± 0.046
CC(C)(C)C(=O)OCOC(=O)[C@@H]1N2C(=O)[C@@H](/N=C/N3CCCCCC3)[C@H]2SC1(C)C [Pivmecillinam hydrochloride]	0.959 ± 0.056	1.01 ± 0.039
C=C(NC(=O)C(=C)NC(=O)c1csc(C2=N[C@@H]3c4csc(n4)[C@H]4NC(=O)c5csc(n5)[C@H]([C@](C)(O)[C@@H](C)O)NC(=O)[C@H]5CSC(=N5)/C(=C/C)NC(=O)[C@H]([C@@H](C)O)NC(=O)c5csc(n5)[C@]3(CC2)NC(=O)[C@H](C)NC(=O)C(=C)NC(=O)[C@H](C)NC(=O)[C@H]([C@@H](C)CC)N[C@@H]2C=Cc3c([C@H](C)O)cc(nc3[C@H]2O)C(=O)O[C@@H]4C)n1)C(N)=O [Thiostrepton]	0.14 ± 0.011	0.126 ± 0.0091
COc1ccccc1OCC(O)CN1CCN(CC(=O)Nc2c(C)cccc2C)CC1 (stereo not drawn) [Ranolazine]	1.04 ± 0.054	0.967 ± 0.086
CC(C(=O)O)c1ccc(N2Cc3ccccc3C2=O)cc1 (stereo not drawn) [Indoprofen]	1.012 ± 0.0016	1.08 ± 0.013
CN1C(C)(C)CCCC1(C)C [Pempidine tartrate]	0.993 ± 0.026	1.048 ± 0.004
COc1ccc2c(c1)C(=O)N(CCc1ccc(S(=O)(=O)NC(=O)NC3CCCCC3)cc1)C(=O)C2(C)C [Gliquidone]	1.05 ± 0.077	1.08 ± 0.049
CC(=O)Nc1ccc(CC(=O)O)cc1 [Actarit]	1.05 ± 0.015	1.03 ± 0.038
CN1CCN(c2c(F)cc3c(=O)c(C(=O)O)cn(CCF)c3c2F)CC1 [Fleroxacin]	0.982 ± 0.046	0.977 ± 0.051
N[C@@H](C(=O)N[C@@H]1C(=O)N2C(C(=O)O)=C(Cl)CC[C@H]12)c1ccccc1 [Loracarbef]	1.05 ± 0.1	1.06 ± 0.033
CS(=O)(=O)c1ccc(C2=C(c3ccccc3)C(=O)OC2)cc1 [Rofecoxib]	1.02 ± 0.065	1.02 ± 0.016
CN(C)[C@@H]1C(O)=C(C(N)=O)C(=O)[C@@]2(O)C(O)=C3C(=O)c4c(O)cccc4[C@@](C)(O)[C@H]3[C@H](O)[C@@H]12 [Oxytetracycline dihydrate]	0.991 ± 0.015	0.945 ± 0.05
CC(C)(S)[C@@H](N)C(=O)O [Penicillamine]	0.964 ± 0.074	1.04 ± 0.097
CC(=O)O[C@H]1C[C@@H]2CC[C@@H]3[C@H](CC[C@@]4(C)[C@H]3C[C@H]([N+]3(C)CCCCC3)[C@@H]4OC(C)=O)[C@@]2(C)C[C@@H]1N1CCCCC1 [Vecuronium bromide]	1.01 ± 0.047	1.04 ± 0.036
CCCc1cc(=O)[nH]c(=S)[nH]1 [Propylthiouracil]	1.02 ± 0.022	1.025 ± 0.009
C=C1C(=O)O[C@H]2[C@H]1CC/C(C)=C/CC[C@@]1(C)O[C@@H]21 [Parthenolide]	0.199 ± 0.017	0.416 ± 0.11

Compound	normalised cell viability (treatment time: 3 days)	normalised cell viability (treatment time: 6 days)
CC(C)c1c(C(=O)Nc2ccccc2)c(-c2ccccc2)c(-c2ccc(F)cc2)n1CC[C@@H](O)C[C@@H](O)CC(=O)O [Atorvastatin]	0.633 ± 0.051	0.734 ± 0.032
C=CC(N)CCC(=O)O (stereo not drawn) [Vigabatrin]	1.04 ± 0.061	1.03 ± 0.042
C=C(CC)C(=O)c1ccc(OCC(=O)O)c(Cl)c1Cl [Ethacrynic acid]	1.08 ± 0.038	1.01 ± 0.048
C=CC1=C(C(=O)O)N2C(=O)[C@@H](NC(=O)/C(=N\O)c3csc(N)n3)[C@H]2SC1 [Cefdinir]	1.016 ± 0.0043	1.01 ± 0.06
CC(=O)NC[C@H]1CN(c2ccc(N3CCOCC3)c(F)c2)C(=O)O1 [Linezolid]	1.04 ± 0.039	0.972 ± 0.047
CC(O)(P(=O)(O)O)P(=O)(O)O [Etidronic acid, disodium salt]	1.03 ± 0.024	1.05 ± 0.046
COc1ccc(CN2CCN(C(c3ccc(F)cc3)c3ccc(F)cc3)CC2)c(OC)c1OC [Lomerizine hydrochloride]	0.881 ± 0.042	0.799 ± 0.035
Clc1ccc(CSC(Cn2ccnc2)c2ccc(Cl)cc2Cl)cc1 (stereo not drawn) [Sulconazole nitrate]	0.983 ± 0.067	0.829 ± 0.043
CCOc1ccc(Cc2nccc3cc(OCC)c(OCC)cc23)cc1OCC [Ethaverine hydrochloride]	0.625 ± 0.013	0.534 ± 0.022
CN[C@H](CC(C)C)C(=O)N[C@H]1C(=O)N[C@@H](CC(N)=O)C(=O)N[C@H]2C(=O)N[C@H]3C(=O)N[C@H](C(=O)N[C@H](C(=O)O)c4cc(O)cc(O)c4-c4cc3ccc4O)[C@H](O)c3ccc(c(Cl)c3)Oc3cc2cc(c3O[C@@H]2O[C@H](CO)[C@@H](O)[C@H](O)[C@H]2O[C@H]2C[C@](C)(N)[C@H](O)[C@H](C)O2)Oc2ccc(cc2Cl)[C@H]1O [Vancomycin hydrochloride]	0.159 ± 0.01	0.141 ± 0.0064
Nc1nc(=O)[nH]cc1F [Flucytosine]	1.06 ± 0.02	0.987 ± 0.025
CCCCc1cc2ccccc2c(OCCN(C)C)n1 [Dimethisoquin hydrochloride]	1.03 ± 0.087	1.04 ± 0.05
CCN(CC)CCc1nc(-c2ccccc2)no1 [Oxalamine citrate salt]	0.986 ± 0.061	0.933 ± 0.14
COCCOC(=O)C1=C(C)NC(C)=C(C(=O)OC/C=C/c2ccccc2)C1c1cccc([N+](=O)[O-])c1 (stereo not drawn) [Cilnidipine]	0.98 ± 0.03	1.01 ± 0.015
C[C@H](O)C(=O)Nc1c(I)c(C(=O)NC(CO)CO)c(I)c(C(=O)NC(CO)CO)c1I [Iopamidol]	0.952 ± 0.093	1.09 ± 0.06
COc1cccc2c1C(=O)c1c(O)c3c(c(O)c1C2=O)C[C@@](O)(C(=O)CO)C[C@@H]3O[C@H]1C[C@H](N)[C@H](O)[C@H](C)O1 [Doxorubicin hydrochloride]	0.127 ± 0.0054	0.113 ± 0.0072
c1ccc([C@H]2CN3CCSC3=N2)cc1 [Levamisole hydrochloride]	1.03 ± 0.02	1.02 ± 0.032
